Experimental data published in ChEMBL document CHEMBL4513216, “Probing the Open Global Health Chemical Diversity Library for Multistage-Active Starting Points for Next-Generation Antimalarials” (ACS Infect Dis, 2020).
About 8,600 (12%) of roughly 69,000 compounds showed an effect of 50% or more. The sample holds strong results, similar compounds and a random draw of the others, so the mix is not that of the screen.

test system: Plasmodium berghei; experiment: Screen against P. berghei liver stage (PbLuc), transformed with Luciferase, at 10uM; format: functional, HepG2; settings: tested at 10 uM

| Compound | INHIBITION |
| --- | --- |
| Cc1nccn1-c1ccc(NC(=O)C2CCCN2Cc2c[nH]cn2)cc1 (centres undefined) | 36.2% |
| O=C1C(Nc2ncccn2)CCN1c1ccccc1OC(F)F (centres undefined) | -10.7% |
| CCNc1ccnc(NCc2cn3nc(C)sc3n2)n1 | -49.3% |
| Fc1cc(CN2CCOC3(CCOCC3)C2)ccc1Cl | -27.8% |
| COCc1ccc(C(=O)N2CCC(Oc3ccccc3OC)CC2)s1 | -3.83% |
| O=C1CC(N(C(=O)c2ccc(F)c(C(F)(F)F)c2)C2CC2)C(=O)N1 (centres undefined) | 0.914% |
| CC(NC(=O)NCC1(O)CCC1)c1ccc(OCC2CC2)c(F)c1 (centres undefined) | 13.4% |
| CN1CCN(CC2(O)CCCN(S(=O)(=O)c3cn[nH]c3)CC2)CC1 (centres undefined) | 29.6% |
| c1csc(SCC2CN=C(N3CCOCC3)S2)c1 (centres undefined) | -12.9% |
| Cc1ccc(OCCN(C)Cc2nccn2C)c(C)c1 | 55% |
| CC(=O)Nc1ccc(SCC(O)COCc2ccco2)cc1 (centres undefined) | 26.9% |
| CCNc1ncc(C(=O)NC2CCc3ccccc3C2)cn1 (centres undefined) | 80.9% |
| Cc1csc(N2CCCN(C(=O)c3ccsc3)CC2)n1 | -36.4% |
| Cc1cc(CNCC2(O)CCOCC2)ccc1Br | 54.4% |
| CCc1nc(CN2CCCN(C(=O)c3cccn3C)CC2)cs1 | -69.6% |
| CC(=O)N1CCCC1c1cc(N2CCN(C3CCCC3)CC2)cc(C)n1 (centres undefined) | 34.5% |
| CC(C)CNC(=O)[C@H]1C[C@H]2CN(Cc3cccnc3)C[C@@H]1O2 | 65.9% |
| O=C(c1cnc(NCc2sccc2Br)c(Cl)c1)N1CCCCC1 | 24.2% |
| Cc1cc(Oc2ccccc2)nc(C2CCN(CCO)CC2)n1 | 24.15% |
| O=C1C[C@H]2[C@@H](CCN2C(=O)Cc2cccs2)N1Cc1ccncc1 | 37.1% |
| O=C(c1ccoc1)N1CCC(NCc2cccnc2)CC1 | 10.2% |
| Cc1nc(CN2CCC3(CC2)CC(c2cccnc2)C(=O)N3C)cs1 (centres undefined) | 34.5% |
| O=C(CCc1ccsc1)NCC1CCN(c2ccccc2)C1 (centres undefined) | 2.74% |

| Compound | INHIBITION |
| --- | --- |
| CN(Cc1ccco1)C(=O)CN1CCCC1Cn1cncn1 (centres undefined) | -4.16% |
| Cc1cc(CN2CC[C@H]3OCC[C@@]3(C(=O)NC(C)C)C2)no1 | 6.32% |
| c1cnc(Nc2cncc(C3CCCN(c4cnccn4)C3)n2)nc1 (centres undefined) | -6.3% |
| O=C1CCSCC(C(=O)N2CCCC2)N1 (centres undefined) | 38.5% |
| CC(OCCCNC(=O)c1cccnc1O)c1ccccc1 (centres undefined) | -21.2% |
| CC(=O)N1CCN(Cc2ccsc2)CC2(CC(=O)N(C)C2)C1 (centres undefined) | 16.1% |
| CCc1ccc(C(=O)N2CCCN(Cc3nccn3CC)CC2)s1 | 8.47% |
| Cc1cccc(N2CCOC(C(=O)O)C2)c1 (centres undefined) | 14.7% |
| CS(=O)(=O)N1CCO[C@@H]2CN(C(=O)c3cccnc3)C[C@@H]2C1 | 2.7% |
| CC(=O)N(Cc1ncc(C)o1)C1CCN(Cc2cnc(C)s2)C1 (centres undefined) | 14.2% |
| Cc1nnc(SCCCNC(=O)Cc2ccc3c(c2)OCO3)s1 | 40.9% |
| O=C(O)COc1ccc(CN2CCCC(CCc3ccccc3)C2)cc1 (centres undefined) | 28.5% |
| O=C(c1ccsc1)N1CCC2(CC1)COCCN(Cc1ccncc1)C2 | 25.2% |
| CC(=O)N1CCN(C(=O)c2ccc(-c3cccc(C)c3)[nH]c2=O)CC1 | 35.7% |
| CC(=O)Nc1nc(CN2CCCCC2Cn2cncn2)cs1 (centres undefined) | 0.411% |
| CCOC1COC2(CCN(Cc3ccc(C)c(C)c3)CC2)C1 (centres undefined) | 30.9% |
| Cc1nccc(C2CN(S(=O)(=O)N(C)C)C2)n1 | -3.02% |
| CNC(=O)c1ccc(C2CN(C(=O)c3cnn(C)c3)CCO2)nc1 (centres undefined) | 29.2% |
| CCN(Cc1ccncc1)C1CCN(c2ccccc2)C1=O (centres undefined) | -13.1% |
| CC(C)Nc1nc(N2CCCC2)nc2c1CCN(S(C)(=O)=O)CC2 | 35.2% |
| Cc1cc(C(=O)N2CCN(Cc3ccco3)C(CCO)C2)cc(=O)[nH]1 (centres undefined) | 52.1% |
| Cc1cc(NC(=O)NCC(c2ccccc2)N2CCOCC2)n(C)n1 (centres undefined) | -2.53% |
| CNc1cc(C(=O)NCCC2=CSC3=NCCCN23)ccn1 | 50.3% |

| Compound | INHIBITION |
| --- | --- |
| CCOCC1CN(C(=O)c2cccn2C)Cc2cnn(CC3CC3)c21 (centres undefined) | 19% |
| Cc1ncc2c(n1)CCCC2NC(=O)c1ccccc1Cn1cncn1 (centres undefined) | 64% |
| COc1ccc(C(=O)N2C[C@@H](O)[C@H](NCCc3ncccc3C)C2)cc1 | -15.3% |
| Cc1cnn(CC2CCCN2C(=O)c2cc3c(F)cccc3[nH]2)c1 (centres undefined) | 24.6% |
| Cn1cc(C(=O)N2CCOc3ccccc32)ccc1=O | 51.8% |
| CC(C)(O)CN1CCN(C(=O)c2ccc3c(c2)COC3)CC1 | -1.14% |
| Cc1csc2c(N3CCNC(C(=O)Nc4ccc(F)cc4)C3)ncnc12 (centres undefined) | 62.8% |
| COCCN(C)C[C@@H]1CN(C(=O)c2cccc(Cl)c2)C[C@@H]1CO | 10.7% |
| Cc1ccc(CN2C[C@@H]3C[C@H](C(=O)NCC4CC4)N(C)[C@@H]3C2)o1 | 16.1% |
| CN1CCN([C@@H]2CN(C(=O)c3cc4ccc(F)cc4[nH]3)C[C@H]2O)CC1 | 36% |
| Brc1cccnc1OC1CCNCC1 | 51% |
| CC(C)N1CCOCC2(CCCN(C(=O)c3cncn3C)C2)C1 (centres undefined) | 76.3% |
| CS(=O)(=O)NCc1cc2n(n1)CCCN(Cc1nc3ccccc3[nH]1)C2 | 20.1% |
| CCn1cnnc1CNC(=O)NC(C)c1ccccn1 (centres undefined) | 57.8% |
| Cc1cc(C(=O)N2CCOCC2c2nc(C)c[nH]2)nc(O)n1 (centres undefined) | 27.75% |
| Cc1nnc(C(NS(=O)(=O)c2cc(C)c(F)cc2F)C(C)C)[nH]1 (centres undefined) | 38.9% |
| Cc1ccc(N2CCO[C@H]3[C@H](OCC(=O)N4CCCC4)CC[C@@H]32)cc1 | -2.03% |
| Cc1c(C(=O)N2CCS(=O)(=O)CC2)nnn1-c1ccc2ncccc2c1 | 46.6% |
| c1ccc(CN2CCC(NCCc3ccc4c(c3)CCO4)CC2)nc1 | 25.7% |
| CC(C)Oc1cccc(CN(C)C(=O)Cc2ccon2)c1 | -24.6% |
| CCCOCC(=O)NS(=O)(=O)c1ccc2c(c1)OCCO2 | 18.2% |
| CCn1cc(NC(=O)c2cccc(OCC(F)(F)F)n2)cn1 | 51.5% |
| CCN(Cc1nc2c(cnn2C)c(=O)[nH]1)c1ccccc1 | 46.2% |
